For the assay, the system named is VDR:RXRa (NR concentration 270 nM, RXRa partner concentration 90 nM). Nature of the assay: PBM binding z-score (relative to random genomic background probes); higher = stronger binding; sequences stand for … in GC…GCGATTGACAGCGTAGAATGAAGG
On the procedure: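 Protein-binding microarray (Agilent 4x180K custom design, double-stranded 60-nt probes: 5' GC cap, 34-nt variable region, 24-nt constant primer region; full probe sequence given). Purified or IVT nuclear receptor:RXRα heterodimers (3:1 NR:RXRα, mostly 270:90 nM) or homodimers were incubated for 1 h in PBS with 2% milk and no ligand, then detected with Alexa488 antibodies. Fluorescence from o1-orientation probes (~5 replicates averaged) was converted to z-scores against 500 random hg19 background probes. Variable regions are seed direct-repeat (DR0–DR5) sites, all their single-nucleotide variants and half-site ablations.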
The sequence CCAGACAGGTGAGAAGGTAACTCAGCCTCGATTA had a PBM binding z-score of 0.116.
Turning to CGAACTAGGTCACCCAGGACAGTGAATACATTGA, the PBM binding z-score turned out to be 4.43.
In turn, ATATGTAGTTTATCGGGTCATTCAGTTTGCGCAT gave a PBM binding z-score of 5.19.
Sequence TAGCCTAGTTCATTCAGGGGCCAGTATAGAAAGC displayed a PBM binding z-score of 2.
As to CCTCGGAGGTCAACAGGAGGTCAGAGCTGCCAGA, the PBM binding z-score was determined as 6.19.
Consider CAAACTAGGTCACAGTGGTCAAAGTCCGTGCGTA, for which the PBM binding z-score worked out at 4.36.
The sequence TTACCAAGGTGAACGGTCGTTGATGCACGCCTTG had a PBM binding z-score of 0.0102.
On to CCTACTCGGCCAAAAAGGTCATTGATGCCGATAA, for which the PBM binding z-score is 4.9.
The value for ATCGAAAGGTCGAAGGTGAGCATACCCACCCGAA was 2.63; that for AGTCAAAGTTCATCTAGGTAACATAAGATATGCT was 5.33.
Consider CGTCCAAGGTCACAGAGGTCAGTGAATGCCGAGT, for which the PBM binding z-score amounted to 7.74.
For the sequence TCTGCTAGGTCAACGATGGTCAGTTAATCTGCTA, the PBM binding z-score is 1.62.
CCTTACGGGTCACGTGGTTATAGCACGACGAGCG showed a PBM binding z-score of 3.94.
Consider TCGTGTAGGTTACGGGGGCATTCAGGGATGAAGA, for which the PBM binding z-score was found to be 4.42.
With AATACAGGGTCATCGTAGGTCAGAGTACGCACAG the figure was 6.2.
The value for CGTCAAAGGTCAAGGTAACGTAACAGAAAGCAGC was 5.13.
TGAATGAGGTTAAATATCAGGGAACGTGGCGTCG yielded a PBM binding z-score of 1.54.
In turn, CCTACTGGGCCACTAAAGGTCATTGATTCAGTGA gave a PBM binding z-score of 4.05.
The value for GCTTACGGGTCCAAGGTTATAGCATGAATAGAAT was 1.26.
The value for CCTGCTAGGTCAAAGGTCAGCTAAAGCAGCTCGC was 5.81.
